The text below walks through data of publication PMC11006913.

Holding throughout (test): PBM; 200 nM protein, PBS
What all share (conditions): dsDNA, one strand shown

Experiment [1] deals with HOXA7 (Homo sapiens, UniProt P31268 116-202).
Experiment [2] has as its target HOXA7 (Homo sapiens, UniProt P31268 116-202, W177C).
A further experiment deals with HOXC10 (Homo sapiens, UniProt Q9NYD6 254-340).
In a further experiment the target is T1, NKX2-4 (Homo sapiens, UniProt Q9H2Z4 175-261, T231S).
T1 sequence: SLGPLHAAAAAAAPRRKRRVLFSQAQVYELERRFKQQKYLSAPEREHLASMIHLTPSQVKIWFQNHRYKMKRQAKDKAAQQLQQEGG

Experiment [3] deals with T2, NKX2-6 (Homo sapiens, UniProt A6NCS4 118-204, R150C).
T2 sequence: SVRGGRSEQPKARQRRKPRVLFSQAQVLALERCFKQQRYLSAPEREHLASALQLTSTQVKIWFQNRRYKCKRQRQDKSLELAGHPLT

Experiment [4] concerns the target T3, NKX2-6 (Homo sapiens, UniProt A6NCS4 118-204, F151L).
T3 sequence: T2 sequence with C33R, F34L

Experiment [5] deals with NKX3-2 (Homo sapiens, UniProt P78367 192-278, P234S).
NKX3-2 (Homo sapiens, UniProt P78367 192-278, P234S), sequence (P78367 192-278 P234S): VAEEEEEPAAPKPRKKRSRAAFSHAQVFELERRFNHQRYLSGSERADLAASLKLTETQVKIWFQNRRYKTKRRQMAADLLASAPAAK
In experiment [6] the target is NKX3-2 (Homo sapiens, UniProt P78367 192-278).
NKX3-2 (Homo sapiens, UniProt P78367 192-278), sequence (P78367 192-278): as the sequence (P78367 192-278 P234S) above, with S43P counted along it

Where a chain is given by its changes, count along the chain named.

HOXA7 (Homo sapiens, UniProt P31268 116-202), sequence (P31268 116-202): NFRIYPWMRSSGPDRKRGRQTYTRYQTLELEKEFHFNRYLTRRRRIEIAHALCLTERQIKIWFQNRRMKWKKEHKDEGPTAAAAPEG
HOXC10, sequence (Q9NYD6 254-340): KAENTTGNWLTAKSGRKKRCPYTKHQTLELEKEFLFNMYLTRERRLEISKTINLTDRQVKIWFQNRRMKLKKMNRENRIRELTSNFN
HOXA7 (Homo sapiens, UniProt P31268 116-202, W177C), sequence (P31268 116-202 W177C): as the sequence (P31268 116-202) above, with W62C counted along it

For the sequence CAGCGTGG, the binding signal is 8.45 upbm affinity estimate (log intensity, higher = more binding, comparable within an allelic series) with HOXA7 [1] and 8.4 upbm affinity estimate (log intensity, higher = more binding, comparable within an allelic series) in the experiment with HOXA7 [2].
In the case of AAATGGGG, the binding signal with HOXA7 [1] is 9.82 upbm affinity estimate (log intensity, higher = more binding, comparable within an allelic series); with HOXA7 [2], 8.64 upbm affinity estimate (log intensity, higher = more binding, comparable within an allelic series).
As to AGGCAAGG, the binding signal with HOXA7 [1] is 8.35 upbm affinity estimate (log intensity, higher = more binding, comparable within an allelic series); with HOXA7 [2], 8.48 upbm affinity estimate (log intensity, higher = more binding, comparable within an allelic series).
CGGTCCGC: the binding signal with HOXA7 [1] was 8.63 upbm affinity estimate (log intensity, higher = more binding, comparable within an allelic series); in the experiment with HOXA7 [2], 8.41 upbm affinity estimate (log intensity, higher = more binding, comparable within an allelic series).
Take AGTAGCCG: the binding signal in the experiment with HOXA7 [1] was 8.51 upbm affinity estimate (log intensity, higher = more binding, comparable within an allelic series); with HOXA7 [2] it was 8.43 upbm affinity estimate (log intensity, higher = more binding, comparable within an allelic series).
Consider ATCATCTA, for which the binding signal with HOXA7 [1] is 9.36 upbm affinity estimate (log intensity, higher = more binding, comparable within an allelic series); with HOXA7 [2] it was 8.74 upbm affinity estimate (log intensity, higher = more binding, comparable within an allelic series).
For the sequence GCTTTCGA, the binding signal with HOXA7 [1] is 8.45 upbm affinity estimate (log intensity, higher = more binding, comparable within an allelic series); with HOXA7 [2], 8.45 upbm affinity estimate (log intensity, higher = more binding, comparable within an allelic series).
In the case of AGCGCCGA, the binding signal with HOXA7 [1] is 8.38 upbm affinity estimate (log intensity, higher = more binding, comparable within an allelic series); with HOXA7 [2] it was 8.29 upbm affinity estimate (log intensity, higher = more binding, comparable within an allelic series).
For the sequence AGTAGTTA, the binding signal was 10 upbm affinity estimate (log intensity, higher = more binding, comparable within an allelic series) with HOXA7 [1] and 8.75 upbm affinity estimate (log intensity, higher = more binding, comparable within an allelic series) with HOXA7 [2].
With AGCATGCT, the binding signal was 8.54 upbm affinity estimate (log intensity, higher = more binding, comparable within an allelic series) with HOXA7 [1] and 8.54 upbm affinity estimate (log intensity, higher = more binding, comparable within an allelic series) in the experiment with HOXA7 [2].
On to GGCGGTCA, for which the binding signal with HOXA7 [1] is 8.58 upbm affinity estimate (log intensity, higher = more binding, comparable within an allelic series); in the experiment with HOXA7 [2], 8.5 upbm affinity estimate (log intensity, higher = more binding, comparable within an allelic series).
Consider AATACTAG, for which the binding signal with HOXC10 is 10.7 upbm affinity estimate (log intensity, higher = more binding, comparable within an allelic series).
Still for that read-out and setting: then CTTTTTTA, with 11.2 upbm affinity estimate (log intensity, higher = more binding, comparable within an allelic series).
As to AAGGCTAC, the binding signal was 8.53 upbm affinity estimate (log intensity, higher = more binding, comparable within an allelic series) with HOXA7 [1] and 8.49 upbm affinity estimate (log intensity, higher = more binding, comparable within an allelic series) in the experiment with HOXA7 [2].
As to CGTGATAA, the binding signal with HOXC10 is 10.9 upbm affinity estimate (log intensity, higher = more binding, comparable within an allelic series).
As to AGAATTAC, the binding signal with HOXA7 [1] is 9.68 upbm affinity estimate (log intensity, higher = more binding, comparable within an allelic series); in the experiment with HOXA7 [2] it was 8.8 upbm affinity estimate (log intensity, higher = more binding, comparable within an allelic series).
Turning to AGCAGAAG, the binding signal with HOXA7 [1] is 8.46 upbm affinity estimate (log intensity, higher = more binding, comparable within an allelic series); with HOXA7 [2], 8.54 upbm affinity estimate (log intensity, higher = more binding, comparable within an allelic series).
TATGCGCA: in the experiment with HOXC10, the binding signal was 10.8 upbm affinity estimate (log intensity, higher = more binding, comparable within an allelic series).
CAAAGCGG: the binding signal with HOXA7 [1] is 8.47 upbm affinity estimate (log intensity, higher = more binding, comparable within an allelic series); with HOXA7 [2], 8.45 upbm affinity estimate (log intensity, higher = more binding, comparable within an allelic series).
As to CAGTAATC, the binding signal with HOXA7 [1] is 9.67 upbm affinity estimate (log intensity, higher = more binding, comparable within an allelic series); with HOXA7 [2] it was 8.66 upbm affinity estimate (log intensity, higher = more binding, comparable within an allelic series).
Consider TATGTGCA, for which, in the experiment with HOXC10, the binding signal is 10.7 upbm affinity estimate (log intensity, higher = more binding, comparable within an allelic series).
As for AGGAGCCT, the binding signal with HOXA7 [1] was 8.33 upbm affinity estimate (log intensity, higher = more binding, comparable within an allelic series); with HOXA7 [2] it was 8.35 upbm affinity estimate (log intensity, higher = more binding, comparable within an allelic series).
For the sequence CACATAAC, the binding signal was 9.46 upbm affinity estimate (log intensity, higher = more binding, comparable within an allelic series) with HOXA7 [1] and 8.81 upbm affinity estimate (log intensity, higher = more binding, comparable within an allelic series) with HOXA7 [2].
Consider CCTGTGTC, for which the binding signal with HOXA7 [1] is 8.55 upbm affinity estimate (log intensity, higher = more binding, comparable within an allelic series); with HOXA7 [2] it was 8.53 upbm affinity estimate (log intensity, higher = more binding, comparable within an allelic series).
Regarding CTTCTAGA, the binding signal in the experiment with HOXA7 [1] is 8.36 upbm affinity estimate (log intensity, higher = more binding, comparable within an allelic series); with HOXA7 [2], 8.5 upbm affinity estimate (log intensity, higher = more binding, comparable within an allelic series).
Take TTACACAA: the binding signal with HOXC10 was 10.5 upbm affinity estimate (log intensity, higher = more binding, comparable within an allelic series).
Take GGAACTCA: the binding signal with HOXA7 [1] is 8.54 upbm affinity estimate (log intensity, higher = more binding, comparable within an allelic series); in the experiment with HOXA7 [2] it was 8.56 upbm affinity estimate (log intensity, higher = more binding, comparable within an allelic series).
GACAGTAA: the binding signal in the experiment with HOXC10 was 11 upbm affinity estimate (log intensity, higher = more binding, comparable within an allelic series).
As for AAGCGGCG, the binding signal is 8.49 upbm affinity estimate (log intensity, higher = more binding, comparable within an allelic series) in the experiment with HOXA7 [1] and 8.33 upbm affinity estimate (log intensity, higher = more binding, comparable within an allelic series) with HOXA7 [2].
For CAATTGCG, the binding signal was 9.48 upbm affinity estimate (log intensity, higher = more binding, comparable within an allelic series) with HOXA7 [1] and 8.54 upbm affinity estimate (log intensity, higher = more binding, comparable within an allelic series) with HOXA7 [2].
Regarding CGAGGACG, the binding signal with HOXA7 [1] was 8.54 upbm affinity estimate (log intensity, higher = more binding, comparable within an allelic series); with HOXA7 [2], 8.4 upbm affinity estimate (log intensity, higher = more binding, comparable within an allelic series).
Regarding ATTCGTAA, in the experiment with HOXC10, the binding signal is 10.8 upbm affinity estimate (log intensity, higher = more binding, comparable within an allelic series).
Still for that read-out and setting: then GGTTATAC, with 10.8 upbm affinity estimate (log intensity, higher = more binding, comparable within an allelic series); and CAAATAAA, with 11.4 upbm affinity estimate (log intensity, higher = more binding, comparable within an allelic series).
GCACTTTA: the binding signal was 12.8 upbm affinity estimate (log intensity, higher = more binding, comparable within an allelic series) with NKX2-4; 11.7 upbm affinity estimate (log intensity, higher = more binding, comparable within an allelic series) with NKX2-6 [3]; 10.7 upbm affinity estimate (log intensity, higher = more binding, comparable within an allelic series) with NKX2-6 [4]; 12.5 upbm affinity estimate (log intensity, higher = more binding, comparable within an allelic series) in the experiment with NKX3-2 [5]; 12.6 upbm affinity estimate (log intensity, higher = more binding, comparable within an allelic series) with NKX3-2 [6].
As for CAAGCACC, the binding signal with HOXA7 [1] is 8.65 upbm affinity estimate (log intensity, higher = more binding, comparable within an allelic series); in the experiment with HOXA7 [2], 8.49 upbm affinity estimate (log intensity, higher = more binding, comparable within an allelic series).
As to CCTCGAGG, the binding signal in the experiment with HOXA7 [1] is 8.59 upbm affinity estimate (log intensity, higher = more binding, comparable within an allelic series); in the experiment with HOXA7 [2], 8.59 upbm affinity estimate (log intensity, higher = more binding, comparable within an allelic series).
As for TAATTCAA, the binding signal was 9.8 upbm affinity estimate (log intensity, higher = more binding, comparable within an allelic series) with HOXA7 [1] and 8.74 upbm affinity estimate (log intensity, higher = more binding, comparable within an allelic series) in the experiment with HOXA7 [2].
In the case of AGATAAAC, the binding signal was 9.31 upbm affinity estimate (log intensity, higher = more binding, comparable within an allelic series) with HOXA7 [1] and 8.79 upbm affinity estimate (log intensity, higher = more binding, comparable within an allelic series) in the experiment with HOXA7 [2].
Turning to GCAGGTCC, the binding signal was 8.46 upbm affinity estimate (log intensity, higher = more binding, comparable within an allelic series) with HOXA7 [1] and 8.46 upbm affinity estimate (log intensity, higher = more binding, comparable within an allelic series) with HOXA7 [2].
As for GACAGCGA, the binding signal was 8.31 upbm affinity estimate (log intensity, higher = more binding, comparable within an allelic series) in the experiment with HOXA7 [1] and 8.41 upbm affinity estimate (log intensity, higher = more binding, comparable within an allelic series) with HOXA7 [2].
Regarding ATGCCATA, the binding signal in the experiment with HOXC10 was 11 upbm affinity estimate (log intensity, higher = more binding, comparable within an allelic series).
Take ACAGCGAG: the binding signal with HOXA7 [1] is 8.39 upbm affinity estimate (log intensity, higher = more binding, comparable within an allelic series); with HOXA7 [2], 8.41 upbm affinity estimate (log intensity, higher = more binding, comparable within an allelic series).
Turning to CTGGATGC, the binding signal was 8.4 upbm affinity estimate (log intensity, higher = more binding, comparable within an allelic series) with HOXA7 [1] and 8.44 upbm affinity estimate (log intensity, higher = more binding, comparable within an allelic series) with HOXA7 [2].
As to GCGGCTAC, the binding signal is 8.37 upbm affinity estimate (log intensity, higher = more binding, comparable within an allelic series) in the experiment with HOXA7 [1] and 8.37 upbm affinity estimate (log intensity, higher = more binding, comparable within an allelic series) with HOXA7 [2].
As for GTACTTTA, in the experiment with NKX2-4, the binding signal was 12.8 upbm affinity estimate (log intensity, higher = more binding, comparable within an allelic series).
Regarding ACCAATAC, the binding signal in the experiment with HOXC10 is 10.6 upbm affinity estimate (log intensity, higher = more binding, comparable within an allelic series).
With CACCGCTA, the binding signal in the experiment with HOXA7 [1] was 8.52 upbm affinity estimate (log intensity, higher = more binding, comparable within an allelic series); with HOXA7 [2] it was 8.43 upbm affinity estimate (log intensity, higher = more binding, comparable within an allelic series).
Regarding AGATGTTA, the binding signal with HOXC10 is 10.8 upbm affinity estimate (log intensity, higher = more binding, comparable within an allelic series).
